Drawing on PubChem BioAssay, this text covers growth inhibition, inhibition and outcome for 21 molecules.

Assay [1] can be described thus: antimalarial activity against Dd2 strain (AID 2302;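 active means growth inhibition above 50% at the single 2 µM test dose, taken to imply half-maximal potency below 2 µM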;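 further: 0% = DMSO untreated growth and 100% = chloroquine plus artemisinin killed control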). To be noted: P. falciparum Dd2 in RBCs, LDH growth readout, 72 h; at 2 µM; active compounds read high.
A short description of assay [2]: human hepatoma cell viability loss – ATP luminescence, cytotoxicity control for P. falciparum antimalarial project, primary screen (AID 2303;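 active means inhibition above 50%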;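 further: 0% = DMSO wells and 100% = digitonin-killed cells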). To be noted: HepG2 viability, 24-48 h, at 10 µM, active compounds read high.
The target in assay [3] is L-lactate dehydrogenase (Plasmodium falciparum (isolate CDC / Honduras)) (UniProt Q27743). Kind of assay: PfLDH activity inhibition – cell lysate, 3D7 strain, counter-screen for P. falciparum growth inhibition project (AID 2304).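 Further: 0% = vehicle and 100% = reference inhibitor.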 To be noted: P. falciparum 3D7 crude extract, LDH APAD/NBT absorbance; at 2 µM; active compounds read high. Background: The purpose of a counterscreen is to sort out artefacts and off-target activity.

Assay [4] is described as follows: inhibition of 3D7 malaria parasite growth – strain 3D7 (AID 2306).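 Further: 0% = DMSO wells and 100% = chloroquine plus artemisinin control wells.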 To be noted: P. falciparum 3D7 erythrocytic growth, LDH absorbance, 72 h; at 2 µM; active compounds read high.
Assay [5] has as its target Calcium-dependent protein kinase 1 (Plasmodium falciparum (isolate 3D7)) (UniProt P62344). Briefly: PfCDPK1 kinase inhibitors, biochemical, TCAMS library (AID 1159585; cut-off not given, nearly all actives have IC50 up to about 0.98 µM;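 further: inhibitors leave more ATP so luminescence rises with inhibition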). To be noted: recombinant PfCDPK1, Kinase-Glo ATP depletion luminescence. For orientation: In Kinase-Glo more light means more ATP remaining.
For assay [6], the target named is Plasmodium falciparum protein kinase 6 (PK6, PF3D7_1337100) (UniProt Q8IDW1). Briefly: PfPK6 kinase inhibitors, biochemical, TCAMS library (AID 1159586). To be noted: recombinant PfPK6, Kinase-Glo ATP depletion luminescence.
Assay [7] addresses Protein kinase 7 (PK7), Plasmodium falciparum 3D7 (PF3D7_0213400) (UniProt Q7YTF7). Briefly: inhibition of Plasmodium PK7 catalytic activity – biochemical, TCAMS antimalarial set, Kinase-Glo luminescence (AID 1159587). To be noted: recombinant PfPK7, Kinase-Glo ATP depletion luminescence.
The target of assay [8] is Calcium-dependent protein kinase 4 (Plasmodium falciparum (isolate 3D7)) (UniProt Q8IBS5). Kind of assay: PfCDPK4 kinase inhibitors, biochemical, TCAMS library (AID 1159588; cut-off not given, nearly all actives have IC50 up to about 0.91 µM). To be noted: recombinant PfCDPK4, Kinase-Glo ATP depletion luminescence.

Unmarked numbers belong to inactive results. For part of these data: Entries with a potency or affinity are not part of this list. Calls of active or inactive are those of the source. Unless noted, how the calls were made is not given here.

Chain of Protein kinase 7 (PK7), Plasmodium falciparum 3D7 (PF3D7_0213400) (Q7YTF7 1-343): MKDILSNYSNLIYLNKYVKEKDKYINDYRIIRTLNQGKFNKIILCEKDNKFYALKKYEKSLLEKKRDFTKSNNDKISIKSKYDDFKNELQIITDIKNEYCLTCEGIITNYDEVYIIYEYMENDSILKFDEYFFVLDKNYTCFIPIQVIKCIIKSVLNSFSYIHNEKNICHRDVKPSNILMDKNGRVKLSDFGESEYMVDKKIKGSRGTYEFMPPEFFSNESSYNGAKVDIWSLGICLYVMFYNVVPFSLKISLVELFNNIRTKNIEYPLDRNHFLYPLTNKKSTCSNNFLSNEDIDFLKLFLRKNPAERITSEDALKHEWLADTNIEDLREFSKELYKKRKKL
Chain of Calcium-dependent protein kinase 1 (Plasmodium falciparum (isolate 3D7)) (P62344 whole entry, looked up): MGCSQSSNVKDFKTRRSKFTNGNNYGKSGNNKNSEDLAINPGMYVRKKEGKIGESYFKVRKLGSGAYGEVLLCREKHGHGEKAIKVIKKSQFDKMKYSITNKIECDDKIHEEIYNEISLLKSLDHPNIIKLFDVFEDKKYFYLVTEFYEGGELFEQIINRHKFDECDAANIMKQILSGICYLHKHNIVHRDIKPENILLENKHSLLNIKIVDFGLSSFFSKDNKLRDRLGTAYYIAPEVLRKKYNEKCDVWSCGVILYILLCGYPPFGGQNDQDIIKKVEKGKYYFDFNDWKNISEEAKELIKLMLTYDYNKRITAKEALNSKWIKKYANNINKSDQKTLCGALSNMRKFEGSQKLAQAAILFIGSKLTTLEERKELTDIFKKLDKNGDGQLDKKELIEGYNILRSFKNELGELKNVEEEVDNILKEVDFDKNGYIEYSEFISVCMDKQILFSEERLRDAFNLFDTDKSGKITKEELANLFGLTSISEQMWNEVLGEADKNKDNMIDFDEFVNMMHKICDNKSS
Chain of Plasmodium falciparum protein kinase 6 (PK6, PF3D7_1337100) (Q8IDW1 1-305): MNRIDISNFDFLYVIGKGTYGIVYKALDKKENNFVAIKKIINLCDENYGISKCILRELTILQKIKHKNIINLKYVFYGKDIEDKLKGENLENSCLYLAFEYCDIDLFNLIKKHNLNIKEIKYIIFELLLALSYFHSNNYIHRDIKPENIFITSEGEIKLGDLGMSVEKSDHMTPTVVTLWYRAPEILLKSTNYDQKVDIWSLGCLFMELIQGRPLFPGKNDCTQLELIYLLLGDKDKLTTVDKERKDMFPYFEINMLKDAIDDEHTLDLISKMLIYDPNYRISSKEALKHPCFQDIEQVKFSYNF
Chain of L-lactate dehydrogenase (Plasmodium falciparum (isolate CDC / Honduras)) (Q27743 whole entry, looked up): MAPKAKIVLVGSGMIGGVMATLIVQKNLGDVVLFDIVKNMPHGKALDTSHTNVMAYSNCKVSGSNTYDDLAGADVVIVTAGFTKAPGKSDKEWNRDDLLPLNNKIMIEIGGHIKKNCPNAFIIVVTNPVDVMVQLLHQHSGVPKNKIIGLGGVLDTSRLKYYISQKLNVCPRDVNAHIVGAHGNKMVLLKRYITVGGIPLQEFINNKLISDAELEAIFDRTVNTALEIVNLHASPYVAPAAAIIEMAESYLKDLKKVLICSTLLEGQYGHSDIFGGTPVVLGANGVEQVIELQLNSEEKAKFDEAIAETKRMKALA
Chain of Calcium-dependent protein kinase 4 (Plasmodium falciparum (isolate 3D7)) (Q8IBS5 whole entry, looked up): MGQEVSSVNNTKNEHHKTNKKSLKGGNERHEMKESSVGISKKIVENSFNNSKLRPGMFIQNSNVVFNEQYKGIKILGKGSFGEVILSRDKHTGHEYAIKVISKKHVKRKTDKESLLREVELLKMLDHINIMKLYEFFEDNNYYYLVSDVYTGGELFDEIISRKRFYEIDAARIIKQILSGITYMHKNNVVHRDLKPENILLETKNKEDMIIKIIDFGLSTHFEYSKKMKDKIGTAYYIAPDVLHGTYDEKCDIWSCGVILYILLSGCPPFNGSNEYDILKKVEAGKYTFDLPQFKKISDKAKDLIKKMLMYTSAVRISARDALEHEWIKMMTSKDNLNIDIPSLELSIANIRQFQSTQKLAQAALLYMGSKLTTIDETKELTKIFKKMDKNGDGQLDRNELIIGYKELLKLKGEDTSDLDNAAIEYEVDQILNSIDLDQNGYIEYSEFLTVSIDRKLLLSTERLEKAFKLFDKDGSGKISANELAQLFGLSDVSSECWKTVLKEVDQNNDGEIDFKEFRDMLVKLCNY

For orientation: inhibition means the relative decrease from the control value, in per cent. For `COc1cc2nc(N3CCC(CCCC4CCNCC4)CC3)nc(NCc3ccccn3)c2cc1OC`, the growth inhibition is 6% in assay [1] and 101% (active) in assay [4]. Besides, the inhibition is 2% in assay [2] and 3% in assay [3]. The result in assay [5], in assay [6], in assay [7] and in assay [8] was inactive.
As for `CC(=O)Oc1c(C(=O)C2CCC(C(C)(C)C)CC2)c(OC(C)=O)c2ccccc2c1OC(C)=O` (stereo not drawn), the growth inhibition in assay [1] and in assay [4] was 96% (active) each time. Moreover, the inhibition in assay [2] was 9%; in assay [3], 2%. In addition, the result in assay [5], in assay [6], in assay [7] and in assay [8] was inactive.
`CCCC1N=C(N)N=C(N)N1c1ccc(CC)cc1` (stereo not drawn): the figures for the growth inhibition in assay [1] and in assay [4] were 4% and 94% (active), respectively. For the same molecule, the figures for the inhibition in assay [2] and in assay [3] were 11% and 1%, respectively. For the same molecule, the outcome in assay [5], in assay [6], in assay [7] and in assay [8] was inactive.
Consider `CCOc1cc2ncnc(Nc3ccc(OCc4c(F)cccc4F)c(OC)c3)c2cc1OCC`, for which the figures for the growth inhibition in assay [1] and in assay [4] were 60% (active) and 96% (active), respectively. Besides, the inhibition is 7% in assay [2] and -2% in assay [3]. In addition, the result in assay [5], in assay [6], in assay [7] and in assay [8] was inactive.
Turning to `CCN(CC)CCON=Cc1cc(C)c2[nH]c3ccc(OCc4ccccc4)cc3c2c1C`, the figures for the growth inhibition in assay [1] and in assay [4] were 29% and 98% (active), respectively. Further, the inhibition is 29% in assay [2] and 1% in assay [3]. The result in assay [5], in assay [6], in assay [7] and in assay [8] was inactive.
Turning to `O=C(NC1c2ccccc2Oc2ccccc21)c1ccccc1O`, the figures for the growth inhibition in assay [1] and in assay [4] were -3% and 95% (active), respectively. Further, the inhibition is -3% in assay [2] and -1% in assay [3]. The outcome in assay [5], in assay [6], in assay [7] and in assay [8] was inactive.
As for `CCc1cc(-c2onc(C(F)(F)F)c2-c2ccccc2)c(O)cc1OC`, the results for the growth inhibition in assay [1] and in assay [4] were 73% (active) and 98% (active), respectively. For the same molecule, the inhibition in assay [2] is 16%; in assay [3] it was -2%. The result in assay [5], in assay [6], in assay [7] and in assay [8] was inactive.
As to `COc1ccc(NC(=O)[C@H](Cc2ccccc2)Nc2cc(C)nc(NCCc3cccs3)n2)cc1`, the results for the growth inhibition in assay [1] and in assay [4] were 83% (active) and 100% (active), respectively. Besides, the inhibition in assay [2] was 12%; in assay [3], -2%. Further, the result in assay [5], in assay [6], in assay [7] and in assay [8] was inactive.
For `CN(Cc1cc(C(F)(F)F)cc(C(F)(F)F)c1)C(=O)[C@H]1CNC[C@@H]1c1ccc(F)cc1`, the results for the growth inhibition in assay [1] and in assay [4] were 4% and 92% (active), respectively. In addition, the inhibition in assay [2] was 1%; in assay [3], -5%. Moreover, the result in assay [5], in assay [6], in assay [7] and in assay [8] was inactive.
Regarding `CCOc1ccc2nc(C)cc(NN=Cc3cccc(C)n3)c2c1`, the values for the growth inhibition in assay [1] and in assay [4] were 73% (active) and 99% (active), respectively. The values for the inhibition in assay [2] and in assay [3] were 6% and 0%, respectively. Moreover, the result in assay [5], in assay [6], in assay [7] and in assay [8] was inactive.
Turning to `CN(C)c1c(CNCCCCCCNCc2ccc3ccccc3c2N(C)C)ccc2ccccc12`, the growth inhibition was 51% (active) in assay [1] and 100% (active) in assay [4]. Moreover, the inhibition was 100% (active) in assay [2] and -2% in assay [3]. In addition, the outcome in assay [5], in assay [6], in assay [7] and in assay [8] was inactive.
In the case of `COc1cccc(Nc2nc(C)cc(Nc3cccc(C#N)c3)n2)c1`, the growth inhibition in assay [1] was 92% (active); in assay [4] it was 101% (active). The inhibition in assay [2] is -2%; in assay [3] it was -3%. Also, the result in assay [5], in assay [6], in assay [7] and in assay [8] was inactive.
As to `COc1cccc(NC(=O)Cn2c(C)c(C(=O)C(F)(F)F)c3ccccc32)c1`, the growth inhibition is 94% (active) in assay [1] and 97% (active) in assay [4]. The values for the inhibition in assay [2] and in assay [3] were 2% and -5%, respectively. Also, the result in assay [5], in assay [6], in assay [7] and in assay [8] was inactive.
Consider `Cc1ccc(OCCCCONC(=O)c2ccccc2)cc1`, for which the growth inhibition in assay [1] was 1%; in assay [4] it was 96% (active). Moreover, the inhibition in assay [2] was 6%; in assay [3] it was -2%. For the same molecule, the result in assay [5], in assay [6], in assay [7] and in assay [8] was inactive.
With `CC(C)c1cc2c(cc1O)C(Cc1ccccc1Cl)N(C)CC2` (stereo not drawn), the growth inhibition in assay [1] was 33%; in assay [4], 97% (active). For the same molecule, the inhibition in assay [2] is -7%; in assay [3], -4%. Also, the result in assay [5], in assay [6], in assay [7] and in assay [8] was inactive.
For `O=C1[C@H]2C(c3ccc(Cl)c(Cl)c3)N3CC(OCc4ccccc4)CC3(C(=O)O)[C@H]2C(=O)N1c1ccc(Br)cc1` (stereo partly drawn), the growth inhibition in assay [1] was 86% (active); in assay [4], 104% (active). Also, the inhibition in assay [2] was 14%; in assay [3], 2%. The outcome in assay [5], in assay [6], in assay [7] and in assay [8] was inactive.
Regarding `C[C@@H](NC(=O)c1nn(-c2ccc(Cl)cc2)c(=O)c2ccccc12)C(C)(C)C`, the growth inhibition was 20% in assay [1] and 95% (active) in assay [4]. Besides, the inhibition in assay [2] was 7%; in assay [3], -2%. The result in assay [5], in assay [6], in assay [7] and in assay [8] was inactive.
As for `CN(C)CCN(C)C(=O)c1cc(-c2ccncc2)c(-c2ccc(Cl)c(O)c2)o1`, the growth inhibition in assay [1] is 34%; in assay [4] it was 97% (active). Further, the inhibition in assay [2] was -11%; in assay [3], 0%. Moreover, the outcome in assay [5], in assay [6], in assay [7] and in assay [8] was inactive.
For `CCOc1ccc2nc(NC(=O)c3csnn3)sc2c1`, the figures for the growth inhibition in assay [1] and in assay [4] were 98% (active) and 100% (active), respectively. For the same molecule, the inhibition in assay [2] is 6%; in assay [3] it was 1%. Also, the result in assay [5], in assay [6], in assay [7] and in assay [8] was inactive.
For the molecule `CCc1cn(C)c2c(N3CCCC3=O)cc(C(=O)N[C@@H](Cc3ccccc3)[C@H](O)CNC(C)(C)c3cccc(OC)c3)cc12`, the growth inhibition is 99% (active) in assay [1] and 95% (active) in assay [4]. Also, the results for the inhibition in assay [2] and in assay [3] were 9% and -1%, respectively. The outcome in assay [5], in assay [6], in assay [7] and in assay [8] was inactive.
Take `COc1cccc(Cc2cnc3nc(N)nc(N)c3c2C)c1`: the growth inhibition in assay [1] is 76% (active); in assay [4] it was 94% (active). Besides, the figures for the inhibition in assay [2] and in assay [3] were 57% (active) and 0%, respectively. Further, the result in assay [5], in assay [6], in assay [7] and in assay [8] was inactive.
